In PubChem BioAssay (NCI):
The panel holds about 79,000 compounds, 15% with a hit somewhere; the sample as a whole holds those more often. The source made the active and inactive calls. No stated cut-off is given here; in the data, active means growth inhibition above about 70%; inactive means the rest.

Experiment: NCI Yeast Anticancer Drug Screen. Data for the mec2-1 strain (AID 157)
Details: S. cerevisiae mec2-1 strain, at 50.0 µM, hits give high values
Procedure: Growth inhibition of yeast strains with defined genetic alterations is measured as a screen for potential anti-cancer activity. Selected strains with alterations in DNA damage repair or cell cycle control were exposed to compounds and growth inhibition was measured relative to vehicle treated controls. The strain used in this assay is mec2-1

SMILES	growth inhibition
CC12CCC(C/C1=N\O)C2(C)CBr (stereo not given)	-2.15% (inactive)
CC(=O)CC1CCCCCC1	4.3% (inactive)
O=C/C=C/C=C/C=C/c1ccccc1	-6.15% (inactive)
O=C(NC1CC1)C1CC1	-12.8% (inactive)
Cc1ccc(N=Nc2ccc([N+](=O)[O-])cc2)c([N+](=O)[O-])c1	-11.2% (inactive)
Cc1cccc(NC(=O)Oc2cc(C)c(Cl)cc2C(C)C)c1	98.9% (active)
CC(O)CNC(=O)Nc1ccccc1 (stereo not given)	-26.8% (inactive)
Nc1nc(SCC(=O)O)[nH]c(=O)c1NS(=O)(=O)c1ccccc1[N+](=O)[O-]	-4.1% (inactive)
S=C1CSc2c(cnc3ccccc23)N1	-6% (inactive)
[O-][n+]1c2ccc(Cl)cc2nc2ccc(Cl)cc21	-10.9% (inactive)
O=C1CS[C@@H]2C(=O)CCCC2C1 (stereo not given in full)	17.6% (inactive)
CSC(=NNC(N)=O)SC	-2.8% (inactive)
C1CC2CCC1CN(C1COC(N3CC4CCC(CC4)C3)CO1)C2 (stereo not given)	1.55% (inactive)
O=S(=O)(O)CS(=O)(=O)O	-2.3% (inactive)
COc1ccc(-c2nc(SCc3ccc(Cl)cc3)[nH]c(=O)c2CCO)cc1	-7.75% (inactive)
CCSC(SCC)C(NC(C)=O)C(O)C(O)COC(=O)c1ccccc1 (stereo not given)	17.3% (inactive)
O=C1CCCCCC1	-8.9% (inactive)
CO/C=C1/CCc2c(ccc3cc(OC)ccc23)C1=O	-8.75% (inactive)
O=C(CCCn1ccnc1[N+](=O)[O-])NCCn1cncc1[N+](=O)[O-]	-8.2% (inactive)
CCCCCC/C=C/CCCCCCCC(=O)O	-25.1% (inactive)

SMILES	growth inhibition
N/N=C(/C(=O)Nc1cccc(Cl)c1)C(C(=O)c1ccc(O)cc1O)C1OC(=O)c2ccccc21 (stereo not given)	-14.3% (inactive)
CCCCCCCCCCCCCCCCO	-14.2% (inactive)
COC(=O)c1ccccc1-c1ccccc1C(=O)OC	18.1% (inactive)
CC(=O)NC1C(OC(C)C(=O)NC(C(=O)NC(CCC(=O)NCCCNC2c3ccccc3Nc3cccc([N+](=O)[O-])c32)C(N)=O)C(C)C)C(O)C(CO)OC1(C)OCc1ccccc1 (stereo not given)	-20.4% (inactive)
CC(=O)NCc1cccc([N+](=O)[O-])c1	-12.9% (inactive)
CN1C(=O)CC2(C)c3cc(O)ccc3N(C)C12 (stereo not given)	30.1% (inactive)
C/C(=N\NC(=O)c1ccccc1O)c1cccc(/C(C)=N/NC(=O)c2ccccc2O)n1.O=S(=O)([O-])[O-].[Fe+2]	38.8% (inactive)
CNn1c(-c2ccccc2)n[nH]c1=O	2.85% (inactive)
O=C(OCc1ccccc1)C1(O)CCCCC1	-16.2% (inactive)
CC[O-].CC[O-].O=C([CH-]C(=O)c1ccccc1)CCCCCCC(=O)[CH-]C(=O)c1ccccc1.[Ti+4]	-13.7% (inactive)
COC(=O)c1c2c(cc3c1CC1(C3)Cc3cc4c(c(C(C)=O)c3C1)CCC4)C=CC2 (stereo not given)	-12.3% (inactive)
Cc1ccc2cc(CCCC(=O)O)ccc2c1	25.8% (inactive)
COc1cccc(NC(=S)NCc2cccnc2)c1	-24.9% (inactive)
C1=CC2=CC=CC3c4nc5ccc6ccccc6c5nc4C(=C1)C23 (stereo not given)	-9.3% (inactive)
O=C1CSC(c2cccc(F)c2)N1CCN1C(=O)CSC1c1cccc(F)c1 (stereo not given)	16.7% (inactive)
CCCCCCCc1ccc(N=Cc2ccc(OCCC)cc2)cc1	99.3% (active)
O=C(Nc1ccc(Cl)cc1)Nc1nnc2nc(C3(c4nc5nnc(NC(=O)Nc6ccc(Cl)cc6)n5[nH]c4=O)Cc4ccccc4C3=O)c(=O)[nH]n12	-1.6% (inactive)
O=CC1=CCC2c3[nH]c4ccccc4c3CCN2C1 (stereo not given)	20.5% (inactive)
O=C1c2cc([N+](=O)[O-])sc2C(=O)c2c([N+](=O)[O-])csc21	93% (active)
Cc1ccc(S(=O)(=O)Oc2cccc(Br)c2)cc1	-1.25% (inactive)
